The values that follow come from PubChem BioAssay (NCI).

The structures appear in SMILES notation. Compounds without any hit were thinned out: in the full panel of roughly 79,000, 15% have a hit. The source made the active and inactive calls. No stated cut-off is given here; in the data, active means growth inhibition above about 70%; inactive means the rest.

This assay can be described thus: NCI Yeast Anticancer Drug Screen. Data for the mlh1 rad18 strain (AID 175). The settings on record: S. cerevisiae mlh1 rad18 strain growth inhibition; at 50.0 µM; stronger effect = higher value. A digest of the protocol:
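Compound-treated yeast growth, normalised to vehicle controls. Strain bears defined DNA repair mutations.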
As to `CC1(CCOCc2ccccc2)NC(=O)N(CCC#N)C1=O` (stereo not given), the growth inhibition is 12.6% (inactive).

As for `CC(C)CC(O)CC(C)C`, the growth inhibition was 19.8% (inactive).

`CC1(C)CC2=C(Sc3ccccc3N2)C(=O)C1C(=O)C(=O)Nc1cc(Cl)ccc1Cl` (stereo not given): the growth inhibition was -9.55% (inactive).

Take `Brc1cc2c(cc1CC1CCCCO1)OCO2` (stereo not given): the growth inhibition was 0.85% (inactive).

As for `COc1ncc(/C=C2\OC(=O)c3ccccc32)c(OC)n1`, the growth inhibition is 16.9% (inactive).

For the compound `CCCCOCCOCCOC(=O)C(C)O` (stereo not given), the growth inhibition was -14% (inactive).

Take `Cn1c(-c2ccccc2)cc(=O)cc1-c1ccccc1`: the growth inhibition was -19.2% (inactive).

In the case of `COc1cc(/C=N\N=C(/C)c2ccc(C)cc2C)cc(OC)c1OC`, the growth inhibition is 24.6% (inactive).

In the case of `CNN=C(C)C`, the growth inhibition was -19.3% (inactive).

With `CC(N)C(C)(C)O` (stereo not given), the growth inhibition was 0.05% (inactive).

`OC(c1ccccc1)(c1ccccc1)c1ccccc1CNc1ccccc1`: the growth inhibition was 49.8% (inactive).

Consider `O=C(O)/C(=C\c1ccncc1)c1cccc2ccccc12`, for which the growth inhibition was -9.65% (inactive).

Consider `CC(=O)OCC(OC(C)=O)C(OC1OC(COC(C)=O)C(OC(C)=O)C(OC(C)=O)C1OC(C)=O)C(OC(C)=O)c1cnn(-c2ccccc2)n1` (stereo not given), for which the growth inhibition is -5.75% (inactive).

As for `Cc1cccc(C)c1/[N+]([O-])=C/c1cccc([N+](=O)[O-])c1`, the growth inhibition was -2.25% (inactive).

As for `CCCC(O)C(C)C(C)O` (stereo not given), the growth inhibition is -8.75% (inactive).

Turning to `Nc1ccc(S(=O)(=O)Nc2nccs2)cc1`, the growth inhibition was -3.4% (inactive).

On to `COc1ccc(C2c3cc4c(cc3OC(C)(OC)C2C)OCO4)cc1` (stereo not given), for which the growth inhibition is 14.7% (inactive).

As to `COc1ccc(OC)c(NC(=O)Nc2ccc(I)cc2)c1`, the growth inhibition was 56% (inactive).

Turning to `COc1cccc(/C=N\c2nc(-c3ccccc3Cl)cs2)c1O`, the growth inhibition is 27.4% (inactive).

As to `COc1ccc(N2C(=O)c3c(C)ccc(C)c3C2=O)cc1`, the growth inhibition is 5.15% (inactive).

For `CS(=O)(=O)OCC1NC(=O)C(COS(C)(=O)=O)NC1=O` (stereo not given), the growth inhibition was 3.7% (inactive).

Turning to `COC(=O)/C(=N\O)C(C(=O)C=C(C)C)C(=O)C(=O)Nc1ccccc1C` (stereo not given), the growth inhibition was -18.1% (inactive).

With `COc1cc2c(cc1O)C(=O)CCCC2`, the growth inhibition is 1.2% (inactive).

On to `COc1ccc(-c2cc(-c3ccccc3)n(C3OC(COC(C)=O)C(OC(C)=O)C(OC(C)=O)C3OC(C)=O)c(=S)c2C#N)cc1` (stereo not given), for which the growth inhibition is -5.2% (inactive).

For the compound `CCOC(=O)c1n[nH]c(=S)[nH]c1=O`, the growth inhibition was -14.9% (inactive).

Turning to `O=[N+]([O-])c1ccc(/C=N\NC(=S)Nc2ccc3cn[nH]c3c2)cc1`, the growth inhibition is -9.65% (inactive).

Consider `N=C(N)c1ccc(NC(=O)c2ccc(C(=O)Nc3ccc(C(=N)N)cc3)c(N)c2)cc1`, for which the growth inhibition was -7.3% (inactive).

Take `O=C(CC(=O)N1N=C(N(c2ccccc2)c2ccccc2)CC1c1ccccc1)Nc1ccccc1` (stereo not given): the growth inhibition is 0.1% (inactive).

For `Cc1ccc2[nH]c(=S)n(CCc3ccccc3)c(=O)c2c1`, the growth inhibition was 13.7% (inactive).

For the compound `CCOc1ccc(N=Nc2c(O)n(-c3ccc(Br)cc3)c(=S)n(-c3ccc(OC)cc3)c2=O)cc1`, the growth inhibition is 2.3% (inactive).

For `CCCCCCC#CC(=O)OCCCC`, the growth inhibition is -16.4% (inactive).

For the compound `Clc1cccc2[nH]ccc12`, the growth inhibition is -3.9% (inactive).

Regarding `COc1ccc(C(=O)N/N=C/c2c(C)n(C)n(-c3ccccc3)c2=O)cc1`, the growth inhibition is -48.5% (inactive).

On to `O/N=C(\CC(O)(C(F)(F)F)C(F)(F)F)c1cccs1`, for which the growth inhibition was 93.5% (active).

Take `Cc1cc2c3c(c1)CCCN3CCC2`: the growth inhibition is 2.8% (inactive).

Consider `CCC1(C#N)OC1C` (stereo not given), for which the growth inhibition was 27.4% (inactive).

Consider `CCCC(=O)Nc1ccccc1OC`, for which the growth inhibition is -0.75% (inactive).

On to `C(CCN1CN(CCCCN2CCOCC2)CN(CCCCN2CCOCC2)C1)CN1CCOCC1`, for which the growth inhibition was 29.6% (inactive).

As for `C/C(CC(=O)Nc1ccc(Cl)cc1)=N\NC(N)=S`, the growth inhibition is -0.6% (inactive).

As to `CCCCCCC(C#N)(CCN(C)C)c1ccccc1` (stereo not given), the growth inhibition was 22.8% (inactive).
